In PubChem BioAssay AID1460 (National Center for Advancing Translational Sciences (NCATS), 2008):
Screen size: about 270,000 compounds; about 5,800 (2.1%) were called active. A call without a number means that no potency is given here. Another 16% or so got no clear call; they are omitted. This is one part of a sample in which actives are shown more often than they occur. Calls follow the shape of the dose curve; as a rule, active = well fitted inhibition curve with a large enough effect; inconclusive = small, poorly fitted or top-dose-only effect; inactive = flat fitted curve, though single readings scatter.

Each compound was assayed against Microtubule-associated protein tau (Homo sapiens) (UniProt P10636) (assay: qHTS for Inhibitors of Tau Fibril Formation, Thioflavin T Binding). Conditions: recombinant tau K18 P301L (four-repeat tau fragment), heparin-induced fibrillization, ThT fluorescence; series mostly up to 57.4 µM.
Chain of Microtubule-associated protein tau (Homo sapiens) (P10636 561-689 P618L limits assumed): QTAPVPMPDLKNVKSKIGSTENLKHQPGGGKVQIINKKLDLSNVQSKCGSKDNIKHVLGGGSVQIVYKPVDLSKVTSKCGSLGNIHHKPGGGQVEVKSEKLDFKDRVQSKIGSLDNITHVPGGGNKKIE
Description: NIH Molecular Libraries Probe Production Network [MLPCN]
NIH Chemical Genomics Center [NCGC]
Assay Provider: Carlo Ballatore, University of Pennsylvania
The microtubule-associated protein tau is an abundant protein in the axons of neurons that stabilizes microtubules. With its ability to modulate microtubule dynamics, tau contributes directly or indirectly, to key structural and regulatory cellular functions. Particularly important is the influence tau exerts on axonal transport, which allows signaling molecules, trophic factors and other essential cellular constituents to travel along the axons. Under pathological conditions, tau becomes sequestered into insoluble aggregates called neurofibrillary tangles. This phenomenon is believed to have pathological consequences by promoting axonal transport deficits that ultimately lead to synaptic dysfunction and neuronal loss. To identify inhibitors of tau aggregation, a heparin-induced tau fibril formation assay was used that employed a recombinantly expressed fragment of tau, K18 (Q242-E372), bearing a P301L mutation (Gustke et al. 1994; Hong et al. 1998). This assay monitors tau fibrillization by Thioflavin T (ThT) fluorescence.
Gustke, N., B. Trinczek, et al. (1994). "Domains of tau protein and interactions with microtubules." Biochemistry 33(32): 9511-22.
Hong, M., V. Zhukareva, et al. (1998).
Li, W. and V. M. Lee (2006).
von Bergen, M., S. Barghorn, et al. (2001). "Mutations of tau protein in frontotemporal dementia promote aggregation of paired helical filaments by enhancing local beta-structure." J Biol Chem 276(51): 48165-74.
NCGC Assay Protocol Summary:
For screening, 2 uL/well human K18 P301L (15 uM unlabeled and 0.24 uM Alexa 594-labeled tau, final concentrations) in reagent buffer (100 mM sodium acetate pH 7) was dispensed into black solid 1536-well plates (Grenier) using a solenoid-based dispenser. Following transfer of 23 nL compound or DMSO vehicle by a pin tool, 2 uL/well heparin (20 uM final concentration) in reagent buffer was added and the plate centrifuged 15 s at 1000 RPM. Plates were incubated 6 hr at 37 C and then 1 uL/well ThT (30 uM final concentration) was added. After a 1 hr ambient incubation, the plates were read by an Envision (Perkin Elmer) to monitor ThT fluorescence (450/8 nm excitation and 510/23 nm emission).
Keywords: NIH Roadmap, MLPCN, MLI, MLSMR, NCGC, qHTS, tau, tauopathies, Alzheimer's disease, fibril, neurodegeneration, aggregation
Also: nearly all actives have a fitted effect of over 55% in size.
Potency is read from the fitted curve at half-maximal effect.

Row | SMILES | Potency
1 | C1CC[C@H]([C@@]23C[C@H](C[C@H]4CCCN[C@H]42)[C@@H]2CCCCN2C3)NC1 | inactive
2 | C=CCN1CCC23c4c5ccc(O)c4O[C@H]2C(=O)CC[C@@]3(O)C1C5 (some centres undefined) | inactive
3 | c1ccc(C2NCc3ccccc3-n3cccc32)cc1 (centres undefined) | inactive
4 | CC1=C(C(=O)Nc2ccccc2)SCCO1 | inactive
5 | C=CCSSCC=C | inactive
6 | Cc1nnc(NC(=O)c2cccn(Cc3cccc(F)c3)c2=O)s1 | inactive
7 | CCN1CC2C3CCC(C)(O3)C2C1 (centres undefined) | inactive
8 | N[C@H](C(=O)O)c1cc(=O)[nH]o1 | inactive
9 | CCOC(=O)C(O)(c1ccc(NC(=O)c2ccco2)c(OC)c1)C(F)(F)F (centres undefined) | inactive
10 | Cn1c(O)c(C=Nc2ccc3c(c2)CCC3)c(=O)n(C)c1=O | inactive
11 | CC1=CC(=Cc2sc3ccccc3[n+]2C)C=C(C)O1 | 15.8 µM (active)
12 | O=C(c1cc2nc(-c3ccccc3)cc(-c3ccccc3)n2n1)N1CCC2(CC1)OCCO2 | inactive
13 | N#Cc1c(Cl)c(Cl)c(Cl)c(C#N)c1Cl | 2.24 µM (active)
14 | CC(C)(C)c1ccc(CN2C(=O)CN=C(c3ccccc3)c3ccccc32)cc1 | inactive
15 | CCN(CC)c1ccc([N+](=O)[O-])c2cccnc12 | 11.2 µM (active)
16 | CCCCC(=O)N/N=C/c1c(O)n(CC)c(=S)n(CC)c1=O | inactive
17 | Cc1ccc(Cn2nnnc2CN2CCC(n3nnc4ccccc43)CC2)cc1 | inactive
18 | C[C@@]12CCC3C(CC[C@@H]4CC(O)CC[C@@]34C)C1CCC2O (some centres undefined) | inactive
19 | COc1cc(OC)cc(C2(C#N)CCN(C)CC2)c1 | inactive
20 | Cc1nn(Cc2ccccc2Cl)c(Cl)c1C(=O)OC(C(=O)NC(N)=O)C(C)C (centres undefined) | inactive
21 | Cc1ccc(NC(=O)N(Cc2ccc3c(c2)OCO3)C2CCN(Cc3ccccc3)CC2)cc1F | inactive
22 | CCC1(C)CC(CCNCc2ccc(N(C)C)cc2)(c2ccc(F)cc2)CCO1 (centres undefined) | inactive
23 | COc1cccc(-c2nc3ccc(N4CCN(C)CC4)cc3[nH]2)c1 | inactive
24 | Cc1ccc(-n2c(/C=C/c3cccc(C(F)(F)F)c3)nc3ccccc3c2=O)cc1 | inactive
